Activity calls are given as the source filed them.
How the values were obtained:
[1] = binders of probe aFSTL3 on microarray, primary screen, stem cell growth factor project, biochemical, small-molecule microarray, fluorescence 635/667 (AID 1064); conditions: higher = more signal;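 also: measures binding of the biotinylated anti-FSTL3 antibody to printed compounds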
[2] = binders from COS7 lysate, DM2A8 probe, primary screen, torsin A project, cell lysate, small-molecule microarray, fluorescence 635/667 (AID 1065); conditions: higher = more signal, COS7 lysate expressing mutant human TOR1A
[3] = binders of probe aFGF2 on microarray, primary screen, stem cell growth factor project, biochemical, small-molecule microarray, fluorescence 635/667 (AID 1067); conditions: higher = more signal;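 also: measures binding of biotinylated aFGF2 protein to printed compounds on slides; z-score merges feature fluorescence and signal-to-noise across triplicate slides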
[4] = binders of probe aFGF10 on microarray, primary screen, stem cell growth factor project, biochemical, small-molecule microarray, fluorescence 635/667 (AID 1071); conditions: higher = more signal;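 also: score merges 667 nm spot intensity and signal to noise from triplicate slides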
[5] = biological target: Neurogenic locus notch homolog protein 2 (Homo sapiens) (UniProt Q04721); experiment: Notch2 binders on small-molecule microarrays, primary screen, biochemical, small-molecule microarray, 635 nm fluorescence, stem cell growth factors (AID 1073); conditions: Notch2 binding, higher = more signal
[6] = biological target: Pro-neuregulin-1, membrane-bound isoform (Homo sapiens) (UniProt Q02297); experiment: NRG1 binders on small-molecule microarrays, primary screen, psychiatric disease protein project, biochemical, small-molecule microarray, fluorescence 635/667 (AID 1075); conditions: NRG1 binding, 635 nm fluorescence, higher = more signal;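 also: score combines 667 nm spot fluorescence with signal to noise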
Pro-neuregulin-1, membrane-bound isoform (Homo sapiens), sequence (Q02297 whole entry, looked up, the tested form may be a part, canonical isoform): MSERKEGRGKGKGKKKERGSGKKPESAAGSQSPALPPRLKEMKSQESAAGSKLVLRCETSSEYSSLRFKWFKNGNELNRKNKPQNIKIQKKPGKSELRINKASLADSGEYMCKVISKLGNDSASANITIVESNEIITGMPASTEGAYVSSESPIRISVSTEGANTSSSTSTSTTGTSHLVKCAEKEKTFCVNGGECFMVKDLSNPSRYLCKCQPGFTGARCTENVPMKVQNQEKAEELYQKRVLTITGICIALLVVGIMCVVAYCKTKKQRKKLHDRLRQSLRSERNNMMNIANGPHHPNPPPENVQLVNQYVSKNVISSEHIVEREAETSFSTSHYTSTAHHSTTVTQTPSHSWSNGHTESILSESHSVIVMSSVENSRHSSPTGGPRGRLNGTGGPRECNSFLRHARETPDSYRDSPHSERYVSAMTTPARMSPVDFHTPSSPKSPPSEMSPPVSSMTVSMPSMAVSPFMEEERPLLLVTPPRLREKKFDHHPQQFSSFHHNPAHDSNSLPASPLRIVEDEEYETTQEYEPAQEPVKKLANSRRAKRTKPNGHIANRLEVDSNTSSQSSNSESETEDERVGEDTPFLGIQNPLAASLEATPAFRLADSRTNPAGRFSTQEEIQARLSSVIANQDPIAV

[7] = system: Neuregulin-1 EGF-like domain; experiment: binders of neuregulin-1 EGF-like domain, primary screen, biochemical, small-molecule microarray, 635 nm fluorescence (AID 1081); conditions: small-molecule microarray binding, higher = more signal;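 also: binding of the protein to compounds printed on small-molecule microarray slides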
[8] = FRG1 promoter luciferase signal modulators, primary screen, FRG1 inhibition for FSHD, cell-based, C2C12 myotubes, firefly/Renilla luciferase, luminescence (AID 1084); conditions: higher = more signal, called active from +8 up or from −8 down
[9] = binders of probe aFST on microarray, primary screen, stem cell growth factor project, biochemical, small-molecule microarray, fluorescence 635/667 (AID 1086); conditions: higher = more signal;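 also: score merges 667 nm fluorescence with signal-to-noise of each printed compound spot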
[10] = binders of probe aHhip on microarray, primary screen, stem cell growth factor project, biochemical, small-molecule microarray, fluorescence 635/667 (AID 1087); conditions: higher = more signal;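 also: score merges spot fluorescence at 667nm with spot signal to noise ratio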
[11] = system: PRMT1 (protein arginine N-methyltransferase 1); experiment: PRMT1 binders on small-molecule microarrays, primary screen, biochemical, small-molecule microarray, 635 nm fluorescence (AID 1088); conditions: small-molecule microarray binding, higher = more signal;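 also: binding of Prmt1 protein to compounds spotted on small-molecule microarray slides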
[12] = yeast growth modulation, basal conditions, primary screen, YJM789 clinical isolate, OD600, 24 h (AID 1089);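 also: growth of clinical yeast isolate S. cerevisiae YJM 789 seeded 1000 cells per well; test concentration not given here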; conditions: S. cerevisiae YJM789 growth, higher = more signal, called active from +8 up or from −8 down
[13] = fission yeast growth modulation, primary screen, strain 972, OD600, 24 h, no modulator (AID 1090);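 also: basal condition with compound alone and no growth modifier present; test concentration not given here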; conditions: S. pombe 972 growth, higher = more signal, called active from +8 up or from −8 down
[14] = S. cerevisiae growth modulation with rapamycin, primary screen, strain BY4716, OD600, 96 h (AID 1091); conditions: higher = more signal, called active from +8 up or from −8 down; also: test concentration not given here
[15] = biological target: Torsin-1A-interacting protein 2 (Homo sapiens) (UniProt Q8NFQ8); experiment: LULL1 binders on small-molecule microarray, primary screen, cell lysate, human LULL1 lysate, 635/667 nm fluorescence (AID 1092); conditions: hLULL1 lysate binding, 635 nm fluorescence, higher = more signal;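 also: probe is lysate of COS7 cells overexpressing human LULL1; score merges per-feature 667 nm fluorescence with signal-to-noise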
Torsin-1A-interacting protein 2 (Homo sapiens), sequence (Q8NFQ8 whole entry, looked up): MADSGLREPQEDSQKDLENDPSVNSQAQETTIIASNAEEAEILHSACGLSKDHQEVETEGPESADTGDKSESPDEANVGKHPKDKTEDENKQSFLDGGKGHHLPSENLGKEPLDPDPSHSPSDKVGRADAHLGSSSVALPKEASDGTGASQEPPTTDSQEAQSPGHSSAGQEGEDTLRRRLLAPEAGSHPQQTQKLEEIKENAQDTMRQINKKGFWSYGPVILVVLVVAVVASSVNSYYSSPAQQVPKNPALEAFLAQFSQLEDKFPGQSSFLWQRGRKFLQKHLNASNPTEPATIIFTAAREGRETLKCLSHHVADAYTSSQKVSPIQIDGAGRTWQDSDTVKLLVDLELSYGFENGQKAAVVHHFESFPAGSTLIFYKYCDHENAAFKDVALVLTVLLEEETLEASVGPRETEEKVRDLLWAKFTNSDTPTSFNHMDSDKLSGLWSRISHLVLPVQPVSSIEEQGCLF

[16] = E. coli growth modulation, two-sided OD650, primary screen, E. coli filamentation project, strain DRC41, 24 h (AID 1093); conditions: OD650, 24 h, higher = more signal, called active from +8 up or from −8 down;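 also: MC1000 strain lacking acrAB efflux and sulA so SOS filamentation is blocked; test concentration not given here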
[17] = small-molecule microarray binders of probe aLefty2, primary screen, biochemical, biotinylated probe, 635/667 nm fluorescence (AID 1094); conditions: higher = more signal;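 also: score merges spot fluorescence near 667 nm with spot signal-to-noise ratio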
[18] = system: Noggin (protein binding on small-molecule microarray); experiment: Noggin binders on small-molecule microarray, primary screen, biochemical, 635/667 nm fluorescence (AID 1095); conditions: 635 nm fluorescence, higher = more signal;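 also: score merges 667 nm feature fluorescence with signal to noise over triplicate slides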
[19] = biological target: Neurogenic locus notch homolog protein 3 (Homo sapiens) (UniProt Q9UM47); experiment: NOTCH3 binders on small-molecule microarray, primary screen, biochemical, 635/667 nm fluorescence (AID 1096); conditions: NOTCH3 binding, 635 nm fluorescence, higher = more signal
Neurogenic locus notch homolog protein 3 (Homo sapiens), sequence (Q9UM47 whole entry, looked up): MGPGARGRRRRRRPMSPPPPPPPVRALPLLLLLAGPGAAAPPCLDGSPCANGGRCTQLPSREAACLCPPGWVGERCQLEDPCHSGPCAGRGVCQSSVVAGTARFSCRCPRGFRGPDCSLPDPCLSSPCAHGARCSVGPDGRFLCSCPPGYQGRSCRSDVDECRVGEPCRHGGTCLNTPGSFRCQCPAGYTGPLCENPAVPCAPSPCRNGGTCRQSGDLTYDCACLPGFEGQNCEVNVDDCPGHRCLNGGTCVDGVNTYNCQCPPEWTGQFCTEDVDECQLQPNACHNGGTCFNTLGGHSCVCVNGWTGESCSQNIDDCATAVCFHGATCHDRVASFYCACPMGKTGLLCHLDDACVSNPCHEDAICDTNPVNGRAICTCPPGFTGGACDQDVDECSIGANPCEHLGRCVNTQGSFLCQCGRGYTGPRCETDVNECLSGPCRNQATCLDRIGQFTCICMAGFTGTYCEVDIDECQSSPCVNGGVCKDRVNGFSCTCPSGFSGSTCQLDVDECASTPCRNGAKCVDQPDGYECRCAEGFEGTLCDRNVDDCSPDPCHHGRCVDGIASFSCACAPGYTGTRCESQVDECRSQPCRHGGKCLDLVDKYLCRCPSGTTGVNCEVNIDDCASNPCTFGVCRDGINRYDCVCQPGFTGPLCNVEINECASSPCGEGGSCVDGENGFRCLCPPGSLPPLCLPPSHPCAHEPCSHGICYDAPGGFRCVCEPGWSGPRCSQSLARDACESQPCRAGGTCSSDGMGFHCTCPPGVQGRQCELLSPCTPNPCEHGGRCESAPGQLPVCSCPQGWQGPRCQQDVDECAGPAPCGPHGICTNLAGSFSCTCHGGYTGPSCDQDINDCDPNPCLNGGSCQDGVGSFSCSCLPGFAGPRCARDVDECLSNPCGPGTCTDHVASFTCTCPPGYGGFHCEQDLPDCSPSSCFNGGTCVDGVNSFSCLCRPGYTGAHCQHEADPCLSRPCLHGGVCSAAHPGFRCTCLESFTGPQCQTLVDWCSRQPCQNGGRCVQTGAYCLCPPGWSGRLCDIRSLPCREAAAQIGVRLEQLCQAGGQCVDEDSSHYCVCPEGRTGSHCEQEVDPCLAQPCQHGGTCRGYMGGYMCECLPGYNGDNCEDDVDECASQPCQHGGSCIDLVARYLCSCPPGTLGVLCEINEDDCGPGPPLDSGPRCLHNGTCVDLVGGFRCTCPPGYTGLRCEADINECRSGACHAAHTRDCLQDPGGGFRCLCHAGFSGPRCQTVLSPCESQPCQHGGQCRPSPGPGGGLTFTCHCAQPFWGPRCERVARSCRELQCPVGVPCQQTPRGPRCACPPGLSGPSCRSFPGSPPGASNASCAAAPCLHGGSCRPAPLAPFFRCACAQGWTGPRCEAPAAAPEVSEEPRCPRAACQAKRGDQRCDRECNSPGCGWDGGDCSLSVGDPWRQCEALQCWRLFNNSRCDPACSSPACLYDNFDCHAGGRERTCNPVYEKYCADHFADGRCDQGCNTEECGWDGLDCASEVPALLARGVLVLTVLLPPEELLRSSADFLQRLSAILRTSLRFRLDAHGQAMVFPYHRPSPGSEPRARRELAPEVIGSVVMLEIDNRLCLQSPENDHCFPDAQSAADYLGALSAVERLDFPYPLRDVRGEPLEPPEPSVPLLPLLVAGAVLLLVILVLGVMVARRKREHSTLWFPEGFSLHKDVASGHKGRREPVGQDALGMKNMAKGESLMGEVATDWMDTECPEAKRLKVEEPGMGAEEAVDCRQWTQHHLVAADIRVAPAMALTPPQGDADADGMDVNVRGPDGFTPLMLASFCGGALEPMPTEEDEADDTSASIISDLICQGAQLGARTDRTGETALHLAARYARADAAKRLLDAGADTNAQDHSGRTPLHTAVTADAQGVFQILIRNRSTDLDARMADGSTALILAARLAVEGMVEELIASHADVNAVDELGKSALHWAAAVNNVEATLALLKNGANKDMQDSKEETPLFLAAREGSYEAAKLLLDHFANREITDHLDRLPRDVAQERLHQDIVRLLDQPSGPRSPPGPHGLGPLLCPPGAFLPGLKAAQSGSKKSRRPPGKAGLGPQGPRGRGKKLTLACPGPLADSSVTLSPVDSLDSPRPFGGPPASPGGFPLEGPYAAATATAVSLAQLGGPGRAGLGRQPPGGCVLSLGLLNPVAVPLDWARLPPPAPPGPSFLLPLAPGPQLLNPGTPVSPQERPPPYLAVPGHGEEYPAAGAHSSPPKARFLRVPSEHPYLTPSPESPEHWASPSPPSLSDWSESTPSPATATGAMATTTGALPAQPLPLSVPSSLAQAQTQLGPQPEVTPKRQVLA

[20] = small-molecule microarray binders of probe aEGFR, primary screen, biochemical, biotinylated probe, 635/667 nm fluorescence (AID 1097); conditions: higher = more signal;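 also: probe is a biotinylated anti-EGFR antibody binding compounds printed on slides; score combines fluorescence near 667 nm and signal to noise of each spot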

COCCOC(=O)N1C(=O)[C@@]2(c3cc(C#CCCO)ccc31)[C@H](c1ccc(OCCO)cc1)N1[C@H](c3ccccc3)[C@H](c3ccccc3)OC(=O)[C@H]1[C@@H]2C(=O)N1CCN(c2ncccn2)CC1
composite z-score [1]: -0.204 | composite z-score [2]: -0.0161 | composite z-score [3]: -0.0972 | composite z-score [4]: 0.281 | composite z-score [5]: 1.33 | composite z-score [6]: 0.317 | composite z-score [7]: 1.23 | z-score [8]: -0.37 (inactive) | composite z-score [9]: 0.658 | composite z-score [10]: 0.0274 | composite z-score [11]: 1.55 | z-score [12]: -0.01 (inactive) | z-score [13]: 0.342 (inactive) | z-score [14]: 2.94 (inactive) | composite z-score [15]: 2.42 | z-score [16]: -0.0542 (inactive) | composite z-score [17]: -0.123 | composite z-score [18]: 1.23 | composite z-score [19]: 1.06 | composite z-score [20]: -0.0066

C#CCNC(=O)[C@H](Cc1ccccc1)NC(=O)CCC(=O)O
composite z-score [1]: -0.0733 | composite z-score [2]: -0.267 | composite z-score [3]: -0.158 | composite z-score [4]: -0.704 | composite z-score [5]: -1.46 | composite z-score [6]: -0.592 | composite z-score [7]: -0.33 | z-score [8]: 0.338 (inactive) | composite z-score [9]: 1.03 | composite z-score [10]: -0.0994 | composite z-score [11]: -1.17 | z-score [12]: -0.136 (inactive) | z-score [13]: 0.396 (inactive) | z-score [14]: 0.0017 (inactive) | composite z-score [15]: -0.906 | z-score [16]: -0.361 (inactive) | composite z-score [17]: -0.198 | composite z-score [18]: -0.88 | composite z-score [19]: -0.502 | composite z-score [20]: -0.238

C=CCOC(=O)[C@@H]1[C@H]2C(=O)O[C@H](c3ccccc3)[C@H](c3ccccc3)N2[C@H](c2ccc(OCCOC(=O)[C@@H]3C[C@@H]4C(=O)N5CCC[C@H]5C(=O)N4[C@@H]3c3ccc(O)cc3)cc2)[C@@]12C(=O)Nc1ccc(I)cc12
composite z-score [1]: -0.354 | composite z-score [2]: -0.0315 | composite z-score [3]: -0.0958 | composite z-score [4]: 0.235 | composite z-score [5]: 0.666 | composite z-score [6]: 0.596 | composite z-score [7]: 1.19 | z-score [8]: -0.804 (inactive) | composite z-score [9]: 0.965 | composite z-score [10]: -0.069 | composite z-score [11]: 1.42 | z-score [12]: -0.577 (inactive) | z-score [13]: 0.687 (inactive) | z-score [14]: 2.09 (inactive) | composite z-score [15]: 2.55 | z-score [16]: 1.75 (inactive) | composite z-score [17]: -0.207 | composite z-score [18]: 1.51 | composite z-score [19]: 0.565 | composite z-score [20]: -0.242

[N-]=[N+]=NCc1ccccc1C[C@]1(C(=O)N2CCOCC2)N=C(c2ccc(OCCCO)cc2)O[C@H]1c1ccccc1N=[N+]=[N-]
composite z-score [1]: 0.0631 | composite z-score [2]: 1.43 | composite z-score [3]: 0.136 | composite z-score [4]: 1.12 | composite z-score [5]: 1.55 | composite z-score [6]: 0.872 | composite z-score [7]: 1.29 | z-score [8]: -0.395 (inactive) | composite z-score [9]: 2.05 | composite z-score [10]: 0.259 | composite z-score [11]: 1.41 | z-score [12]: -1.18 (inactive) | z-score [13]: -2.26 (inactive) | z-score [14]: 2.79 (inactive) | composite z-score [15]: 3.51 | z-score [16]: 0.188 (inactive) | composite z-score [17]: 0.349 | composite z-score [18]: 1.5 | composite z-score [19]: 1.03 | composite z-score [20]: 0.144

C=C[C@H](COC(C)=O)N(C(=O)OC(C)(C)C)S(=O)(=O)c1ccc(Br)cc1
composite z-score [1]: 0.726 | composite z-score [2]: 0.303 | composite z-score [3]: 0.278 | composite z-score [4]: 0.348 | composite z-score [5]: 1.33 | composite z-score [6]: -0.243 | composite z-score [7]: 0.652 | z-score [8]: -1.89 (inactive) | composite z-score [9]: 1.23 | composite z-score [10]: 0.32 | composite z-score [11]: 0.616 | z-score [12]: 0.0834 (inactive) | z-score [13]: -1.25 (inactive) | z-score [14]: 0.239 (inactive) | composite z-score [15]: 0.597 | z-score [16]: 1.47 (inactive) | composite z-score [17]: 0.518 | composite z-score [18]: 1.09 | composite z-score [19]: 0.0585 | composite z-score [20]: 0.545

CCOC(=O)C[C@H]1[C@H](OC(=O)Cc2ccc3c(c2)OCO3)[C@@H](NC(=O)c2ccc(-c3ccccc3)cc2)c2cc(OCCCO)ccc2N1C(=O)Cc1ccc(OC)cc1
composite z-score [1]: -0.429 | composite z-score [2]: 0.816 | composite z-score [3]: -0.0636 | composite z-score [4]: 0.412 | composite z-score [5]: 0.819 | composite z-score [6]: 0.337 | composite z-score [7]: 0.269 | z-score [8]: -3.25 (inactive) | composite z-score [9]: 0.339 | composite z-score [10]: -0.415 | composite z-score [11]: 0.81 | z-score [12]: -1.32 (inactive) | z-score [13]: -1.09 (inactive) | z-score [14]: 0.105 (inactive) | composite z-score [15]: 0.826 | z-score [16]: 1.09 (inactive) | composite z-score [17]: 0.0163 | composite z-score [18]: 0.185 | composite z-score [19]: 0.921 | composite z-score [20]: 0.0881

O=C1C2C=CC(C(O)C(c3ccccc3)c3ccccc3)N(n3cnnc3)C2C(=O)N1Cc1ccccc1 (stereo not given)
composite z-score [1]: -0.148 | composite z-score [2]: 0.488 | composite z-score [3]: 0.129 | composite z-score [4]: 0.784 | composite z-score [5]: 0.492 | composite z-score [6]: 0.429 | composite z-score [7]: 1.19 | z-score [8]: 0.266 (inactive) | composite z-score [9]: 0.578 | composite z-score [10]: 0.446 | composite z-score [11]: 1.44 | z-score [12]: -0.743 (inactive) | z-score [13]: -0.615 (inactive) | z-score [14]: -0.771 (inactive) | composite z-score [15]: 3.25 | z-score [16]: -1.21 (inactive) | composite z-score [17]: -0.109 | composite z-score [18]: 0.531 | composite z-score [19]: 1.1 | composite z-score [20]: -0.167

CC(C)C[C@@H]1NC(=O)[C@H]2C[C@@H](C(=O)NCCCCCCN)[C@@H](c3ccc(O)cc3)N2C1=O
composite z-score [1]: 0.839 | composite z-score [2]: 0.252 | composite z-score [3]: -0.0212 | composite z-score [4]: -0.0652 | composite z-score [5]: -0.277 | composite z-score [6]: 0.612 | composite z-score [7]: 1.1 | z-score [8]: -0.811 (inactive) | composite z-score [9]: 0.472 | composite z-score [10]: 0.134 | composite z-score [11]: 1.17 | z-score [12]: -0.582 (inactive) | z-score [13]: -0.464 (inactive) | z-score [14]: -0.283 (inactive) | composite z-score [15]: 2.32 | z-score [16]: -0.11 (inactive) | composite z-score [17]: 0.679 | composite z-score [18]: 0.696 | composite z-score [19]: 0.529 | composite z-score [20]: 0.125

C=C/C=C/[C@H]1C(=C)CN([C@@H](Cc2ccccc2)C(=O)OC)[C@@H]1[C@H](O)Cc1ccccc1
composite z-score [1]: 0.042 | composite z-score [2]: -0.951 | composite z-score [3]: -0.203 | composite z-score [4]: -0.189 | composite z-score [5]: -1.06 | composite z-score [6]: -0.824 | composite z-score [7]: -0.5 | z-score [8]: -0.164 (inactive) | composite z-score [9]: -0.364 | composite z-score [10]: -0.455 | composite z-score [11]: -0.473 | z-score [12]: -0.15 (inactive) | z-score [13]: -1.35 (inactive) | z-score [14]: -0.557 (inactive) | composite z-score [15]: 0.428 | z-score [16]: 0.311 (inactive) | composite z-score [17]: -0.149 | composite z-score [18]: -0.219 | composite z-score [19]: -0.0424 | composite z-score [20]: -0.316
